This is an account of results in PubChem BioAssay (EPA / NIEHS).

The source holds several records for some structures; these can differ, active in one and inactive in another. The source made the active and inactive calls. How the source made its calls: active means hit-call score of the fitted dose curve at least 0.9, where 1 is the maximum; inactive means score below 0.9.

Sequence of Heat shock factor protein 1 (Homo sapiens) (Q00613 whole entry, looked up): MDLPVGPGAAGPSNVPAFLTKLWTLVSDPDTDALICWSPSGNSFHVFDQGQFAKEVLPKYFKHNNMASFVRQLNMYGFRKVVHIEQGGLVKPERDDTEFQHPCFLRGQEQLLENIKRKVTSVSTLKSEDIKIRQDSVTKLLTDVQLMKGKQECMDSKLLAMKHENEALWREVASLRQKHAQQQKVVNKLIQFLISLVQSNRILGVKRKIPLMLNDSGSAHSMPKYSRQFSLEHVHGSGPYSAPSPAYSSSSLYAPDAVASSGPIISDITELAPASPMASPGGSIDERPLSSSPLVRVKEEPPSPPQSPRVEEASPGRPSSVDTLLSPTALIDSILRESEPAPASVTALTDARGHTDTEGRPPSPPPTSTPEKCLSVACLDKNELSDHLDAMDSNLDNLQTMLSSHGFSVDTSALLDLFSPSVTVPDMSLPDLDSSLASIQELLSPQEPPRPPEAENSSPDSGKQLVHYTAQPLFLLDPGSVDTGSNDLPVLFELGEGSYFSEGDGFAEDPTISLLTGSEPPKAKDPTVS

This assay concerns the target Heat shock factor protein 1 (Homo sapiens) (UniProt Q00613). Put plainly: ATG_HSE_CIS: Attagene CIS-FACTORIAL HepG2 Assay for human Heat Shock Transcription Factor 1 (HSE) (AID 2282953). Particulars: HepG2 HSE cis-reporter, Attagene RNA transcription; actives raise or lower the signal. The protocol:
ATG_CIS is a cell-based, multiplexed-readout assay that uses HepG2, a human liver cell line, with measurements taken at 24 hours after chemical dosing in a 24-well plate.ATG_HSE_CIS is one of 52 assay component(s) measured or calculated from the ATG_CIS assay. It is designed to make measurements of mRNA induction, a form of inducible reporter, as detected with fluorescence intensity signals by Reverse transcription polymerase chain reaction (RT-PCR) and Capillary electrophoresis technology.Data from the assay component ATG_HSE_CIS was analyzed into 1 assay endpoint. This assay endpoint, ATG_HSE_CIS, was analyzed with bidirectional fitting relative to DMSO as the negative control and baseline of activity. Using a type of inducible reporter, measures of mRNA for gain or loss-of-signal activity can be used to understand the reporter gene at the transcription factor-level as they relate to the gene HSF1. Furthermore, this assay endpoint can be referred to as a primary readout, because this assay has produced multiple assay endpoints where this one serves a reporter gene function. To generalize the intended target to other relatable targets, this assay endpoint is annotated to the dna binding intended target family, where the subfamily is heat shock protein.
Human liver HepG2 cells are transiently transfected with multiple reporter transcription units (MRTUs) in 6-well plates using FuGene 6 reagent (Roche; 3 ml FuGene/1 mg DNA). The MRTU constructs are regulated by a cis-regulating element (promoter). […] A major difference between the CIS and TRANS system is that in CIS activities of endogenous TFs are measured, whereas the TRANS assay evaluates changes in activities of exogenous, chimeric NR-Gal4 proteins. […] At the end of 24 hour incubation, total RNA was isolated using TriZol reagent (Invitrogen). The isolated RNA is then reverse-transcribed using oligo(dT) primer and Mo-MLV reverse transcriptase (Invitrogen) with DNAse I (Ambion) treatment for 30 min. The one-tenth of the produced cDNA was amplified by PCR using Taq DNA polymerase (Invitrogen) and two reporter sequence-specific primers. The PCR products were fluorescently labeled by primer extension with 6-arboxyfluorescein (6-FAM) 5'-labeled reporter sequence-specific primer (2 min at 95 C, 20 s at 68 C and 10 min at 72 C) and these products were digested with 5U of HpaI (New England Biolabs) for 2h at 37 C. The fragments were purified using Qiaquick PCR columns (Qiagen), analyzed on an ABI 3130xL genetic analyzer (Applied Biosystems) with peak positions identified by using a set of X-rhodamine (ROX)-labeled MapMarker1000 molecular weight standards (BioVentures). The raw capillary electrophoresis data was processed using Attagraph software (Attagene).
Regarding `FC(F)(F)C(F)(F)C(F)(F)C(F)(F)C(F)(F)C(F)(F)C(F)(F)C(F)(F)F`, the molecule was classed as inactive. As for `O=C(O)C(F)(F)C(F)(F)C(F)F`, the call was inactive. Broadly, the AC50 is the concentration giving half of the maximal activity seen. Take `OCCCC(F)(F)C(F)(F)C(F)(F)C(F)(F)C(F)(F)C(F)(F)C(F)(F)F`: the outcome was inactive and the AC50 is 95.1 µM (active). Take `C=C(C)C(=O)OCC(F)(F)C(F)(F)C(F)(F)C(F)(F)C(F)(F)C(F)(F)C(F)(F)F`: the molecule was classed as inactive.

For `FC(F)(F)C(F)(F)C(F)(F)C(F)(F)C(F)(F)C(F)(F)C(F)(F)Br`, the result was inactive. For `FC1CC(F)(F)C(F)(F)C1(F)F` (stereo not given), the outcome was inactive. Turning to `O=C(CC(=O)C(F)(F)C(F)(F)F)C(F)(F)F`, the molecule was classed as inactive. Consider `OCC(F)(F)C(F)(F)C(F)(F)C(F)F`, for which the molecule was called inactive. Turning to `CS(C)(=O)=O`, the outcome was inactive. Same read-out and setting: then `CC(C)(C)c1ccc(OC2CCCCC2O)cc1` (stereo not given), with “inactive”; and `CC(=O)Nc1ccc(N=Nc2cc(C)ccc2O)cc1`, with “inactive”.

Turning to `CC(CCl)OP(=O)(OC(C)CCl)OC(C)CCl` (stereo not given), the molecule was classed as inactive.

For the molecule `CCc1c(Br)c(Br)c(Br)c(Br)c1Br`, the call was inactive.

As to `OCC(F)(F)C(F)(F)C(F)(F)C(F)(F)C(F)(F)C(F)F`, the molecule was classed as inactive. As for `CC/C=C\CCOC(=O)c1ccccc1`, the molecule was classed as inactive. On the same count and under the same terms, then `CNC(=S)NC`, with “inactive”; and `Cc1ccc(S(=O)(=O)OCC(F)(F)C(F)(F)C(F)(F)C(F)(F)C(F)(F)C(F)F)cc1`, with “inactive”. On the same count and under the same terms, then `C1COCCN1`, with “inactive”; and `COC(OC(C)=O)c1ccccc1` (stereo not given), with “inactive”; and `N=C(N)C(F)(F)C(F)(F)C(F)(F)C(F)(F)C(F)(F)C(F)(F)C(F)(F)F`, with “inactive”. On the same count and under the same terms, then `O=C(O)C(F)(F)C(F)(F)C(F)(F)C(F)(F)C(F)(F)C(F)(F)C(F)(F)C(F)(F)C(F)(F)C(F)(F)C(F)(F)C(F)(F)C(F)(F)F`, with “inactive”.

Regarding `FC(F)(F)C(F)(F)C(F)(F)C(F)(F)C(F)(F)C(F)(F)CCS`, the molecule was called inactive. In the case of `COC(=O)C1CCC(C(=O)OC)CC1` (stereo not given), the molecule was classed as inactive. As to `OCCCC(F)(F)C(F)(F)C(F)(F)F`, the molecule was classed as inactive. `FC(F)(F)C(F)(F)CNCC(F)(F)C(F)(F)F`: the result was inactive.

For `O=C(O)C(F)(F)C(F)(F)C(F)(F)F`, the result was inactive. As to `[Co]`, the molecule was called inactive. Regarding `CC/C=C\CCOC(C)=O`, the molecule was called inactive. For `C=C(C)C(=O)OCCC(F)(F)C(F)(F)C(F)(F)C(F)(F)C(F)(C(F)(F)F)C(F)(F)F`, the outcome was inactive. On the same count and under the same terms, then `CC(C)=CCCC(C)CCOC(=O)C(C)C` (stereo not given), with “inactive”; and `CCCCOCCOCCOC(=O)CCCCC(=O)OCCOCCOCCCC`, with “inactive”. Take `Nc1ccc(S(=O)(=O)Nc2nccs2)cc1`: the outcome was inactive. In the case of `FC(F)(F)C(F)(F)C(F)(F)N(C(F)(F)C(F)(F)C(F)(F)F)C(F)(F)C(F)(F)C(F)(F)F`, the outcome was inactive. For `Cc1cc(C)cc(O)c1`, the result was inactive.

On to `NC(=O)C(F)(F)C(F)(F)C(F)(F)C(F)(F)F`, for which the molecule was classed as inactive. As for `O[Si](c1ccccc1)(c1ccccc1)c1ccccc1`, the molecule was called inactive.

In the case of `O=C(OCCOCCOCCOC(=O)c1ccccc1)c1ccccc1`, the molecule was called inactive. Same read-out and setting: then `Cc1ccc(S(=O)(=O)NCl)cc1`, with “inactive”; and `c1ccc(-c2ccccc2-c2ccccc2)cc1`, with “inactive”.
